The record followed here is PubChem BioAssay (Tox21).

The structures appear in SMILES notation. Inconclusive results are not listed. Calls of active or inactive are those of the source. The call rests on the fitted dose curve; in most records, active means well fitted cell-killing curve with a large enough effect in the repeat runs; inconclusive means weak or mixed curves, or effect the other way; inactive means flat fitted curve, though single readings scatter.
On the % scale 0 is the no-effect control and ±100 the full control effect.

The assay is described as follows: qHTS assay to identify small molecule agonists of the estrogen receptor beta (ER-beta) signaling pathway - cell viability counter screen (AID 1259380). Further: nearly all actives have a fitted effect of over 30% in size. As to conditions: ER-beta-bla HEK293T viability, CellTiter-Glo luminescence, 16 h; series mostly up to 92.4 µM. The source says: National Center for Advancing Translational Sciences [NCATS]
NIH Chemical Genomics Center [NCGC]
U.S. Environmental Protection Agency [EPA]
National Institutes of Environmental Health Sciences [NIEHS]
National Toxicology Program [NTP]
U.S. Food and Drug Administration [FDA]
Estrogen receptor (ER), a nuclear hormone receptor, plays an important role in development, metabolic homeostasis and reproduction. Two subtypes of ER, ER-alpha and ER-beta, have similar expression patterns with some uniqueness in both types. Endocrine disrupting chemicals (EDCs) and their interactions with steroid hormone receptors like ER causes disruption of normal endocrine function. To identify the compounds that activate ER signaling, an ER beta-UAS-bla GripTite cell line (Life Technologies, Madison, WI, USA) containing a beta-lactamase reporter gene under the control of an UAS response element was used to screen Tox21 10K compound library. The cytotoxicity of the Tox21 compound library against the ER-beta-bla cell line was tested in parallel by measuring the cell viability using CellTiter-Glo assay in the same wells.
Tox21 Assay Protocol Summary:
ER-beta-UAS-bla HEK293T cells were dispensed at 2,000 cells/5 uL of assay medium containing 2% charcoal stripped FBS per well into black wall/clear-bottom 1536-well plates using a Multidrop Combi (ThermoFisher Scientific, Waltham, MA) dispenser. After the assay plates were incubated at a 37C and 5% CO2 for 6 hr, 23 nL of compounds dissolved in DMSO, positive controls or DMSO only was transferred to the assay plate by a Pintool station (Kalypsys, San Diego, CA). The plates were incubated at 37C and 5% CO2 for 16 hr. Then 1 uL of LiveBLAzerTM B/G FRET substrate was added using a BioRAPTR FRD (Flying Reagent Dispenser, Aurora Discovery, San Diego, CA) and then the plates were incubated at room temperature for 2 hours, and fluorescence intensity was measured by an Envision plate reader (PerkinElmer, Shelton, CT). For cell viability readout that measures cytotoxicity, 4 uL/well of CellTiter-Glo reagent was added into the assay plates using a FRD. After 30 min incubation at room temperature, the luminescence intensity in the plates was measured using a ViewLux (PerkinElmer) plate reader.
In general terms: qHTS replaces the single test concentration by a dilution series.
As for `CCC(CO)CO`, the compound was classed as inactive.
Take `CCCCC(CC)COC(=O)c1ccccc1` (stereo not given): the compound was classed as inactive.
For `O=C(Nc1cccc(C2=NCCN2)c1)Nc1cccc(C2=NCCN2)c1`, the activity change, negative = cytotoxicity is 2.07% [at 19 µM] (inactive).
With `CCCCCCCCCCCCC`, the outcome was inactive.
Still for that read-out and setting: the same measure for `C[C@H]1O[C@H](O[C@H]2[C@H](O)[C@@H](O)[C@@H](O[C@H]3[C@H](O)[C@@H](O)[C@H](O)O[C@@H]3CO)O[C@@H]2CO)[C@H](O)[C@@H](O)[C@@H]1N[C@H]1C=C(CO)[C@@H](O)[C@H](O)[C@H]1O`: “inactive”.
The same measure, in the same setting: next, `CCCCCCCCCCCCCC(=O)OC`: “inactive”; `C=C[Si](C)(C)O[Si](C)(C)C=C`: “inactive”; `O=S1(=O)CCCC1`: “inactive”.
On the same count and under the same terms, the same measure for `COc1cc(C=O)ccc1OC(=O)C(C)C`: “inactive”.
As for `CCCCCCCCCCCCCCCC(=O)NCCO`, the compound was called inactive.
The same measure, in the same setting: the same measure for `OC(CCN1CCCCC1)(c1ccccc1)c1ccccc1`: “inactive”.
The same measure, in the same setting: next, `NS(=O)(=O)c1cc2c(cc1Cl)NC(C(Cl)Cl)NS2(=O)=O` (stereo not given): “inactive”; `CC(=O)OC[C@H]1O[C@@H](OC(C)=O)[C@H](OC(C)=O)[C@@H]1OC(C)=O`: “inactive”; `O=C1c2ccccc2-c2ccccc21`: “inactive”.
On the same count and under the same terms, next, `CC(Cl)COP(=O)(OCC(C)Cl)OCC(C)Cl` (stereo not given): “inactive”; `CN(C)CCOCCN(C)CCO`: “inactive”; `Nc1ccc(S(=O)(=O)Nc2ccccn2)cc1`: “inactive”.
As for `CN(C)CCCNCCC#N`, the call was inactive.
Still for that read-out and setting: next, `C=CCOCC(CO)(COCC=C)COCC=C`: “inactive”; `O=CN1CCOCC1`: “inactive”; `CCC1Nc2cc(Cl)c(S(N)(=O)=O)cc2S(=O)(=O)N1` (stereo not given): “inactive”.
The same measure, in the same setting: the same measure for `NC(=O)NC(=O)Cc1ccccc1`: “inactive”; for `OC[C@@H](O)[C@H](O)[C@@H](O)[C@@H](O)CO`: “inactive”; for `CC(C)CCO`: “inactive”.
For `CC1CCC(C(C)(C)S)C(=O)C1` (stereo not given), the outcome was inactive.
Still for that read-out and setting: the same measure for `O=C(c1ccc2c(c1)C(=O)OC2=O)c1ccc2c(c1)C(=O)OC2=O`: “inactive”; for `CO[Si](CCCCl)(OC)OC`: “inactive”; for `CCC(C)N` (stereo not given): “inactive”.
As for `CCCOCCOCCOCCO`, the result was inactive.
Regarding `CCCCOC(=O)C(=O)OCCCC`, the result was inactive.
Same read-out and setting: next, `CCCCCCCC[Si](OCC)(OCC)OCC`: “inactive”; `O=S(=O)(O)CCO`: “inactive”.
The same measure, in the same setting: next, `O=C1OC(=O)c2cc(Oc3ccc4c(c3)C(=O)OC4=O)ccc21`: “inactive”.
The same measure, in the same setting: next, `CCN(CCO)c1cccc(C)c1`: “inactive”; `CC(C)(CO)[C@@H](O)C(=O)NCCCO`: “inactive”; `CO[Si](CCCS)(OC)OC`: “inactive”.
Take `NS(=O)(=O)c1cc2c(cc1Cl)NC(CC1CCCC1)NS2(=O)=O` (stereo not given): the result was inactive.
Still for that read-out and setting: next, `CCN(CCC#N)c1ccccc1`: “inactive”.
Regarding `O=CO`, the activity change, negative = cytotoxicity was 0.536% [at 8.39 µM] (inactive).
Consider `CCCCOC(=O)[C@@H](C)Oc1ccc(Oc2ccc(C(F)(F)F)cn2)cc1`, for which the compound was classed as inactive.
